Several values for one entry are separate records, joined by “and”; a condition that tells them apart may be missing. Equal entries are not always repeated. Compounds without any hit were thinned out: in the full panel of roughly 83,000, 20% have a hit.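 Interpretation: 100, growth as untreated; towards 0, rising growth inhibition; 0, no net growth; 0 to -100, cell death. Compounds scoring below 10 were considered active.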 Activity calls are given as the source filed them.
Tests used:
Experiment in all cases: NCI-60 one-dose screen, 48 h (100 = growth as untreated, 0 = no growth, -100 = all killed)
[1] = tested on: HCT-15 colon; settings: 10 µM
[2] = tested on: HT29 colon; settings: 10 µM
[3] = tested on: SNB-75 CNS; settings: 10 µM
[4] = tested on: SNB-19 CNS; settings: 10 µM
[5] = tested on: U251 CNS; settings: 10 µM
[6] = tested on: PC-3 prostate; settings: 10 µM
[7] = tested on: SK-MEL-5 melanoma; settings: 10 µM
[8] = tested on: UACC-62 melanoma
[9] = tested on: LOX IMVI melanoma; settings: 10 µM
[10] = tested on: SK-MEL-28 melanoma; settings: 10 µM
[11] = tested on: SK-MEL-2 melanoma; settings: 10 µM
[12] = tested on: EKVX NSCLC; settings: 10 µM
[13] = tested on: SN12C renal; settings: 10 µM
[14] = tested on: UO-31 renal; settings: 10 µM
[15] = tested on: ACHN renal; settings: 10 µM
[16] = tested on: CAKI-1 renal; settings: 10 µM
[17] = tested on: A498 renal; settings: 10 µM
[18] = tested on: HL-60(TB) leukemia; settings: 10 µM
[19] = tested on: CCRF-CEM leukemia; settings: 10 µM
[20] = tested on: TK-10 renal; settings: 10 µM unless noted

Measured: growth

O=C1C(=O)c2ccccc2-c2ccccc21
inactive: [17] 88.9%
active: [1] -69.5% | [2] -16.1% | [3] -100% | [4] -78.6% | [5] -87.8% | [6] -47% | [7] -95.7% | [8]; 10 µM unless noted -67.4% | [9] -58.5% | [10] -91.2% | [11] -50.3% | [12] -96.9% | [13] -61.5% | [14] -86.4% | [15] -94.3% | [16] -100% | [18] -42.4% | [19] -10.9%

CS(=N)(=O)CCC(N)C(=O)O (centres undefined)
inactive: [1] 99.9% | [2] 113% | [3] 91% | [4] 102% | [5] 104% | [6] 89.8% | [7] 110% | [8]; 10 µM unless noted 113% | [9] 103% | [10] 128% | [11] 107% | [12] 109% | [13] 102% | [14] 95.1% | [20] 94.1% | [16] 83.2% | [17] 129% | [18] 127%

NC(Cc1ccccc1)c1ccccc1 (centres undefined)
inactive: [1] 110% and 97.8% | [2] 106% and 95.1% | [3] 93.9% and 84.8% | [4] 105% and 99.7% | [5] 103% and 102% | [6] 84.8% and 90% | [7] 94.1% and 100% | [8]; 10 µM unless noted 99.8% and 91.6% | [9] 92.2% and 97.5% | [10] 101% and 110% | [11] 99.8% and 101% | [13] 102% and 101% | [14] 93.6% and 69.8% | [20] 101% and 103% | [15] 105% and 101% | [16] 96.5% and 102% | [17] 99.9% | [18] 102% and 107% | [19] 110% and 90%

C/C(=C\c1ccc(Cl)c(Cl)c1)[N+](=O)[O-]
8.59% (active) and 85.4% (inactive): [19]
4.82% (active) and 91.4% (inactive): [20]
-52.3% (active) and 102% (inactive): [2]
-35% (active) and 85.2% (inactive): [6]
-24.5% (active) and 103% (inactive): [10]
-75.1% (active) and 90.1% (inactive): [9]
-66.8% (active) and 101% (inactive): [1]
-23.9% (active) and 87.8% (inactive): [5]
-26.5% (active) and 83.5% (inactive): [18]
-43.4% (active) and 101% (inactive): [13]
-84.4% (active) and 97.6% (inactive): [14]
inactive: [3] 90.3% | [4] 87.4% and 103% | [7] 84.5% and 101% | [8]; 10 µM unless noted 13.5% and 92.4% | [11] 18.1% and 95.5% | [16] 121% | [17] 103% and 79.2%

CCOP(=O)(OCC)C(O)c1ccccc1Cl (centres undefined)
inactive: [1] 88.8% | [2] 105% | [3] 98.5% | [4] 105% | [5] 99.5% | [6] 98.3% | [7] 103% | [8]; 10 µM unless noted 108% | [9] 97.9% | [10] 114% | [11] 93% | [13] 106% | [14] 90.5% | [15] 96.8% | [16] 101% | [17] 103% | [18] 106% | [19] 93.9%

CC(Cc1ccc2c(c1)OCO2)NN (centres undefined)
inactive: [1] 102% | [2] 98.7% | [3] 90.6% | [4] 105% | [5] 88.9% | [6] 76.3% | [7] 93.6% | [8]; 10 µM unless noted 95.6% | [9] 92.2% | [10] 105% | [11] 101% | [12] 84.2% | [13] 102% | [14] 96.7% | [20] 93% | [15] 98.7% | [17] 77.2% | [18] 81.8% | [19] 84.1%

COc1cc2c(c(OC)c1OC)-c1ccc(O)c(=O)cc1[C@@H](NC(C)=O)CC2
inactive: [1] 38.3% | [2] 29.9% | [3] 67.5% | [4] 38% | [5] 24.6% | [6] 25.2% | [7] 55.8% | [8]; 10 µM 55.2% | [9] 44.1% | [10] 68.3% | [11] 47.9% | [13] 60% | [14] 53.3% | [16] 26.6% | [17] 63.7% | [18] 36% | [19] 16.2%
active: [8]; 100 µM -41.5%

— PubChem BioAssay (NCI)
